The supplement of paper PMC10338343
± gives the standard deviation.

Experiments:
[1] = system: MILI (PIWIL2) piRISC loaded with L1MC piRNA (26 nt); assay: pre-steady-state target cleavage rate (min^-1); guide: L1MC piRNA 5'p-UAACUAAAUACUAUGCAAGCUGUAGG; higher = faster piRNA-guided slicing of the target
In short: (§1)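 With or without 500 nM GTSF1 partner protein, 1 nM active affinity-purified piRISC carrying one synthetic guide was mixed with 0.1 nM transcribed, DNA-blocked target RNA library in HEPES–potassium acetate buffer at 33 °C for 0–8 or 0–960 min. Uncleaved targets were sequenced and normalised to depth and to weakly complementary targets, three trials were pooled, and k3 was capped at 0.0001 min^-1. The pre-steady-state cleavage rate came from a burst-and-steady-state fit.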

[2] = system: EfPiwi piRISC loaded with L1MC piRNA (26 nt); assay: pre-steady-state target cleavage rate (min^-1); auxiliary factor: 500 nM Ephydatia muelleri Gtsf1; guide: L1MC piRNA 5'p-UAACUAAAUACUAUGCAAGCUGUAGG; MIWI and MILI are mouse PIWI proteins and EfPiwi is from a freshwater sponge; tags in brackets are library labels; higher = faster piRNA-guided slicing of the target
In short: as §1

[3] = auxiliary factor: 500 nM mouse GTSF1
[4] = auxiliary factor: none (no GTSF1)

Row | Sequence | pre-steady-state target cleavage rate [1, 3] | pre-steady-state target cleavage rate [1, 4] | pre-steady-state target cleavage rate [2]
1 | UCCUGGAUCAGCUUGCAUAGUAUUUAAGUUA | 0.251 ± 0.025 | 0.0108 ± 0.0029 | 0.00608 ± 0.0023
2 | UCCUGGAUGAGCUAGCAUAGUAAUUAGUUA | 0.131 ± 0.018 | 0.00472 ± 0.0025 | 0.00293 ± 0.0021
3 | UCCUGGAUGUCCUUGCAUAGUAUUUAGUAUA | 0.191 ± 0.03 | 0.00617 ± 0.0026 | 0.00442 ± 0.0031
4 | UCCUGGAUGUGACUUGCAUAGUAUUUAGUUA | 0.114 ± 0.019 | 0.00737 ± 0.0028 | 0.00497 ± 0.0028
5 | UCCUGGUACAGCUUGCAUAGUAUUUGAGUUA | 0.178 ± 0.034 | 0.00534 ± 0.0027 | 0.00306 ± 0.0023
6 | UCCUGGAUCAGCUUGCAUAGUCUUUAGUUA | 0.191 ± 0.011 | 0.00789 ± 0.0024 | 0.0204 ± 0.0053
7 | UCCUCCCUACAGCUUGCAUAGUAUUUAGUUA | 0.303 ± 0.02 | 0.0107 ± 0.0027 | 0.0606 ± 0.017
8 | UCCUGGAACAGCAUGCAUACUAUUUAGUUA | 0.0727 ± 0.0093 | 0.00273 ± 0.0026 | 0.00762 ± 0.0026
